Experimental data: PubChem BioAssay (NCATS)
Results filed as inconclusive are left out. Entries that show only a call come without a potency. Active and inactive are the calls of the source. The call rests on the fitted dose curve; in most records, active means well fitted cell-killing curve with a large enough effect; inconclusive means small, poorly fitted or top-dose-only effect, or effect the other way; inactive means no such curve, though single readings can be large or run the other way.

Assay: Quantitative High-Throughput drug screen in 47 multiple myeloma cell lines against the NCATS MIPE library collection: PCM6_Riken cell viability assay (AID 1919870); further: nearly all actives have a fitted effect of over 30% in size
Conditions: CellTiter-Glo ATP, 48 h; series mostly up to 45.8 µM
Text: PI: Beverly A. Mock Ph.D.
Laboratory of Cancer Biology and Genetics,
Center for Cancer Research, National Cancer Institute,
National Institute of Health, Bethesda, Maryland
Drug resistance and disease progression are common in multiple myeloma (MM) patients, underscoring the need for new therapeutic combinations. […] We hypothesized that effective combinations would reduce MYC expression and enhance p16 activity. […] These preclinical data identify potentially useful drug combinations for evaluation in drug-resistant MM and reveal potential mechanisms of combined drug sensitivity.
Described herein is the primary MIPE qHTS used to cherrypick compounds. Validated compounds were then further tested for potential synergistic activiy.
[1] Peat TJ, Gaikwad SM, Dubois W, Gyabaah-Kessie N, Zhang S, Gorjifard S, Phyo Z, Andres M, Hughitt VK, Simpson RM, Miller MA, Girvin AT, Taylor A, Williams D, D'Antonio N, Zhang Y, Rajagopalan A, Flietner E, Wilson K, Zhang X, Shinn P, Klumpp-Thomas C, McKnight C, Itkin Z, Chen L, Kazandijian D, Zhang J, Michalowski AM, Simmons JK, Keats J, Thomas CJ, Mock BA. Drug combinations identified by high-throughput screening promote cell cycle transition and upregulate Smad pathways in myeloma. Cancer Lett. 2023 Aug 1;568:216284. doi: 10.1016/j.canlet.2023.216284. Epub 2023 Jun 24. PMID: 37356470; PMCID: PMC10408729.
SEQUENCE No. (e.g., 1, 2, 3, etc.); […] (e.g., Cells, Incubation, Reagent, etc.); VALUE and DESCRIPTION.
1; Cells; 5 uL; white, solid bottom 1536-well Greiner assay plate.
2; Compounds; 23 nL; Kalypsis pin tool (Wako USA) equipped with a 1536-well pin head to transfer to the assay plates.
3; Incubation; 48 hours; 37C incubation.
4; Reagent;5uL; CellTiter Glo (Promega).
5; Detector; 425V; Luminescence; Viewlux PerkinElmer.
NOTES (numbers refer to Sequence numbers above)
1. The cell-based screening methods employed in this study were like those previously published. Briefly, the corresponding myeloma cell lines were screened in 1,536-well plates with 500 cells, 5-uL per well for inhibition of cell viability (assessed by measuring ATP levels with CellTiterGlo).
2. NCATS MIPE 4.0 library of approved and investigational drugs were added using the Kalypsis pin tool. Wells treated with DMSO only for 100% viability and media only for 0% viability were used as controls.
3. The assay plates were covered and incubated for 48 hours in a 37C, 5% CO2 incubator with controlled humidity.
4. After 48 hours, CellTilter-GloTM luminescent substrate mix (Promega) reagent was added to the assay plate and plates we incubated for 5 min at room temperature.
5. Signal was measured as median relative luminescence units on a ViewLux (PerkinElmer) multiplate reader.
[1] Heske CM, Davis MI, Baumgart JT, Wilson K, Gormally MV, Chen L, Zhang X, Ceribelli M, Duveau DY, Guha R, Ferrer M, Arnaldez FI, Ji J, Tran HL, Zhang Y, Mendoza A, Helman LJ, Thomas CJ. Matrix Screen Identifies Synergistic Combination of PARP Inhibitors and Nicotinamide Phosphoribosyltransferase (NAMPT) Inhibitors in Ewing Sarcoma. Clin Cancer Res. 2017 Dec 1;23(23):7301-7311. doi: 10.1158/1078-0432.CCR-17-1121. Epub 2017 Sep 12. PMID: 28899971; PMCID: PMC6636827.
Potency means the concentration at half of the fitted maximal effect.

Row | Compound | Potency
1 | CC1Cc2ccccc2N1NC(=O)c1ccc(Cl)c(S(N)(=O)=O)c1 (stereo not given) | inactive
2 | CCCCC(CC)COC(=O)C(C#N)=C(c1ccccc1)c1ccccc1 (stereo not given) | inactive
3 | Oc1ccc2ccccc2c1SSc1c(O)ccc2ccccc12 | 13.2 µM (active)
4 | CCN(CC)CCOc1ccc(Nc2ncc3cc(-c4c(Cl)cccc4Cl)c(=O)n(C)c3n2)cc1 | 0.935 µM (active)
5 | COC(=O)C1=C(C)NC(C)=C(C(=O)OC(C)C)C1c1cccc2nonc12 (stereo not given) | 26.4 µM (active)
6 | Nc1cccc2c1CN(C1CCC(=O)NC1=O)C2=O (stereo not given) | inactive
7 | Oc1ccc(OCc2ccccc2)cc1 | inactive
8 | C[C@@H](c1ncncc1F)[C@](O)(Cn1cncn1)c1ccc(F)cc1F | 1.66 µM (active)
9 | COc1cc2c(N3CCN(C(=O)Nc4ccc(OC(C)C)cc4)CC3)ncnc2cc1OCCCN1CCCCC1 | 6.62 µM (active)
10 | COc1cc(Nc2c(C#N)cnc3cc(OCCCN4CCN(C)CC4)c(OC)cc23)c(Cl)cc1Cl | 1.87 µM (active)
11 | CN(C)c1ccc(O)c2c1C[C@H]1C[C@H]3[C@H](N(C)C)C(=O)C(C(N)=O)=C(O)[C@@]3(O)C(=O)C1=C2O | 18.7 µM (active)
12 | Cc1ccc(C)c(OCCCC(C)(C)C(=O)O)c1 | 8.33 µM (active)
13 | CC(C)[C@H](N)C(=O)OCCOCn1cnc2c(=O)[nH]c(N)nc21 | inactive
14 | CC(=O)NC[C@H]1CN(c2ccc(N3CCOCC3)c(F)c2)C(=O)O1 | inactive
15 | CN1C(C(=O)Nc2ccccn2)=C(O)c2sccc2S1(=O)=O | inactive
16 | COC(=O)N[C@H](C(=O)N[C@@H](Cc1ccccc1)[C@@H](O)CN(Cc1ccc(-c2ccccn2)cc1)NC(=O)[C@@H](NC(=O)OC)C(C)(C)C)C(C)(C)C | 9.35 µM (active)
17 | Cc1nc(Nc2ncc(C(=O)Nc3c(C)cccc3Cl)s2)cc(N2CCN(CCO)CC2)n1 | 5.26 µM (active)
18 | CN(C)c1ccc2nc3ccc(=[N+](C)C)cc-3sc2c1 | 1.05 µM (active)
19 | Cc1ccc(NC(=O)c2ccc(CN3CCN(C)CC3)cc2)cc1Nc1nccc(-c2cccnc2)n1 | 18.7 µM (active)
20 | O=C1NC(=O)C(c2ccccc2[N+](=O)[O-])=C1Nc1ccc(O)c(Cl)c1 | 18.7 µM (active)

Row | Compound | Potency
21 | COc1cc(C(C)=O)ccc1OCCCN1CCC(c2noc3cc(F)ccc23)CC1 | 18.7 µM (active)
22 | Cc1cc2c(s1)Nc1ccccc1N=C2N1CCN(C)CC1 | inactive
23 | CN(C)C(=O)[C@H](O)[C@H](Cc1ccccc1)NC(=O)c1cc2cc(Cl)ccc2[nH]1 | 8.33 µM (active)
24 | CC1(C)C(=O)N(CCN2CCC(C(=O)c3ccc(F)cc3)CC2)c2ccccc21 | inactive
25 | Oc1ccc(-c2nc(-c3ccc(F)cc3)c(-c3ccncc3)[nH]2)cc1 | 20.9 µM (active)
26 | COC(=O)C1=C(C)NC(C)=C(C(=O)OCCCN2CCC(c3ccccc3)(c3ccccc3)CC2)C1c1cccc([N+](=O)[O-])c1 (stereo not given) | inactive
27 | N=C(N)c1ccc2cc(OC(=O)c3ccc(N=C(N)N)cc3)ccc2c1 | inactive
28 | O=C1c2c(O)cc(O)cc2OC(c2ccc(O)c(O)c2)C1O (stereo not given) | inactive
29 | O=C(c1ccccc1)c1ccc2n1CCC2C(=O)O (stereo not given) | 10.5 µM (active)
30 | C[C@H](Cc1ccc(O)c(O)c1)[C@@H](C)Cc1ccc(O)c(O)c1 | 18.7 µM (active)
31 | CC(C)C[C@H](NC(=O)[C@H](Cc1ccccc1)NC(=O)c1cnccn1)B(O)O | 0.0105 µM (active)
32 | COc1c2occc2cc2ccc(=O)oc12 | inactive
33 | Cc1c(C(=O)NN2CCCCC2)nn(-c2ccc(Cl)cc2Cl)c1-c1ccc(Cl)cc1 | 26.4 µM (active)
34 | O=C(O)c1cn(-c2ccc(F)cc2)c2cc(N3CCNCC3)c(F)cc2c1=O | inactive
35 | CCOC(=O)C(C)Oc1cccc2c(=O)n(CC(=O)Nc3ccc4c(c3)OCCO4)ccc12 (stereo not given) | inactive
36 | CN(C)CCCC1(c2ccc(F)cc2)OCc2cc(C#N)ccc21 (stereo not given) | inactive
37 | O=c1c(O)c(-c2cc(O)c(O)c(O)c2)oc2cc(O)cc(O)c12 | inactive
38 | c1cnc2cc3c(cc2n1)C1CNCC3C1 | inactive
39 | CNC[C@@H](O)[C@@H](O)[C@H](O)[C@H](O)CO | inactive
40 | CC(C)Oc1ccc2c(=O)c(-c3ccccc3)coc2c1 | inactive
